Counter-ions that a name gives are not always drawn.
Columns and labels:
Experiment in all cases: Euclidean distance of Cell Painting phenotypic profile (signed KS, 77 features) to DMSO centroid (dimensionless distance); 5 or 10 uM (library dependent); higher = stronger phenotypic change vs DMSO (phenoactivity)
Conditions in all cases: 48 h
786-O = test system: 786-O
In short: (§1)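 Five cancer lines and a healthy fibroblast line received library compounds at 10 or 5 uM (library-dependent, 0.1% DMSO final) for 48 h. Stained cells were imaged confocally at 20X (9 fields/well). Harmony extracted 77 features, each scored as a signed Kolmogorov-Smirnov statistic against same-plate vehicle wells. Profiles were plate-position corrected, correlation-weighted and replicate-averaged at the top dose. Phenoactivity is the Euclidean distance from each profile to the median vehicle profile.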

A549 = test system: A549
In short: as §1

DU145 = test system: DU145
In short: as §1

FB = test system: FB
In short: as §1

HEPG2 = test system: HEPG2
In short: as §1

OVCAR4 = test system: OVCAR4
In short: as §1

Structure (SMILES) | Euclidean distance (786-O) | Euclidean distance (A549) | Euclidean distance (DU145) | Euclidean distance (FB) | Euclidean distance (HEPG2) | Euclidean distance (OVCAR4)
Nc1cc(F)ccc1NC(=O)/C=C/c1cnn(C/C=C/c2ccccc2)c1 | 1.54 | 1.02 | 0.877 | 2.44 | 1.27 | 0.895
CNC[C@@H](O)c1ccc(O)c(O)c1 [L-Adrenaline] | 1.4 | 0.654 | 0.94 | 1.3 | 0.928 | 0.954
COc1cc(OC)c(NC(=O)Nc2cc(C)on2)cc1Cl | 0.922 | 0.813 | 1.16 | 0.91 | 0.834 | 1.52
COc1ccc(CNc2nc(N3CCC[C@H]3CO)ncc2C(=O)NCc2ncccn2)cc1Cl [Avanafil] | 1.22 | 0.789 | 1.12 | 0.94 | 0.764 | 1.44
Cc1ccc(-c2ccc(C)cn2)nc1 [Abametapir] | 1.7 | 1.07 | 0.964 | 1.34 | 1.61 | 0.964
C[C@@H]1O[C@@H](Oc2c(-c3ccc(O)c(O)c3)oc3cc(O)cc(O)c3c2=O)[C@H](O)[C@H](O)[C@H]1O [Quercitrin] | 1.05 | 1.14 | 0.64 | 1.09 | 0.738 | 0.915
Oc1c(Cl)cc(Cl)c2cccnc12 [Chloroxine] | 2.07 | 2.64 | 1.54 | 1.48 | 2.06 | 2.02
CCCCCCCCCCCCCCCCOP(=O)([O-])OCC[N+](C)(C)C [Miltefosine] | 1.74 | 1.27 | 1.17 | 1.39 | 1.15 | 1.63
CN1CCC(COc2cnc(-c3cccc(Cn4nc(-c5cccc(C#N)c5)ccc4=O)c3)nc2)CC1 | 1.74 | 3.89 | 2.96 | 2.46 | 1.76 | 1.52
CCCC(=O)OCOC(=O)C1=C(C)NC(C)=C(C(=O)OC)C1c1cccc(Cl)c1Cl (stereo unspecified) [Clevidipine Butyrate] | 1.64 | 0.675 | 1.47 | 0.951 | 2.16 | 1.78
N#C/C(=C(/N)Sc1ccc(N)cc1)c1ccccc1C(F)(F)F | 0.949 | 1.46 | 0.889 | 1.1 | 1.41 | 0.988
O=C(O)COCCN1CCN(C(c2ccccc2)c2ccc(Cl)cc2)CC1 (stereo unspecified) [Cetirizine DiHCl] | 1.09 | 0.92 | 1.29 | 1.32 | 0.618 | 1.47
CO[C@H]1C[C@H](O[C@@H]2/C(C)=C/C[C@@H]3C[C@@H](C[C@]4(CC[C@H](C)[C@@H](C5CCCCC5)O4)O3)OC(=O)[C@@H]3C=C(C)/C(=N/O)[C@H]4OC/C(=C\C=C\[C@@H]2C)[C@]43O)O[C@@H](C)[C@@H]1O [Selamectin] | 1.94 | 3.16 | 6.67 | 1.24 | 0.681 | 1.04
COc1ccc(NS(=O)(=O)c2sc3ccc(Cl)cc3c2C)cc1N1CCNCC1 | 2.31 | 1.39 | 1.12 | 1.13 | 1.35 | 1.29
CC[C@H]1OC(=O)[C@H](C)[C@@H](O[C@H]2C[C@@](C)(OC)[C@@H](O)[C@H](C)O2)[C@H](C)[C@@H](O[C@@H]2O[C@H](C)C[C@H](N(C)C)[C@H]2O)[C@](C)(O)C[C@@H](C)C(=O)[C@H](C)[C@@H](O)[C@]1(C)O [Erythromycin] | 1.41 | 1.02 | 1.69 | 1.16 | 3.29 | 1.43
Cn1c(=O)c2[nH]c(Br)nc2n(C)c1=O [Pamabrom] | 0.794 | 0.799 | 1.56 | 1.18 | 0.337 | 0.81
O=C(O)C1=C(CSc2nnnn2CS(=O)(=O)O)CS[C@@H]2[C@H](NC(=O)[C@H](O)c3ccccc3)C(=O)N12 [Cefonicid sodium] | 0.931 | 0.892 | 0.858 | 1.26 | 0.665 | 1.46
Cc1cc(Nc2cc(N3CCN(C)CC3)nc(/C=C/c3ccccc3)n2)n[nH]1 [ENMD-2076 L-(+)-Tartaric acid] | 2.7 | 3.58 | 2.34 | 3.64 | 2.99 | 2.91
C=CCc1ccc(O)c(OC)c1 [Eugenol] | 0.982 | 1.21 | 0.897 | 0.958 | 0.497 | 1.51
O=C1Nc2ccc(I)cc2/C1=C/c1cc(Br)c(O)c(Br)c1 | 1.58 | 0.975 | 0.984 | 1.02 | 0.668 | 1.3
CN(C)CC(c1ccc(O)cc1)C1(O)CCCCC1 (stereo unspecified) [Desvenlafaxine] | 0.678 | 0.707 | 0.899 | 0.932 | 0.34 | 1.95
CC[C@H](C)C(=O)O[C@H]1C[C@H](O)C=C2C=C[C@H](C)[C@H](CC[C@@H](O)C[C@@H](O)CC(=O)O)[C@H]21 [Pravastatin sodium] | 0.813 | 0.763 | 0.709 | 0.425 | 0.254 | 0.778
Nc1ccn([C@@H]2O[C@H](CO)[C@@H](O)C2(F)F)c(=O)n1 [Gemcitabine] | 2.58 | 2.74 | 3.26 | 2.91 | 2.74 | 2.98

Structure (SMILES) | Euclidean distance (786-O) | Euclidean distance (A549) | Euclidean distance (DU145) | Euclidean distance (FB) | Euclidean distance (HEPG2) | Euclidean distance (OVCAR4)
CCC(=O)OCC(=O)[C@@]1(OC(=O)CC)[C@@H](C)C[C@H]2[C@@H]3CCC4=CC(=O)C=C[C@]4(C)[C@@]3(Cl)[C@@H](O)C[C@@]21C [Beclomethasone dipropionate] | 1.09 | 2.14 | 2.46 | 1.95 | 0.575 | 1.8
Clc1cccc(Cl)c1NC1=NCCN1 [Clonidine HCl] | 1.05 | 1.46 | 1.32 | 1.16 | 0.83 | 1.24
OC[C@@H](O)[C@@H](O)[C@H](O)[C@H](O)CO [D-Mannitol] | 1.14 | 0.536 | 0.826 | 0.744 | 0.415 | 0.791
COc1ccc(C(=O)NCc2ccc(OCCN(C)C)cc2)cc1OC [Itopride hydrochloride] | 1.63 | 0.807 | 0.903 | 0.871 | 1.09 | 0.695
CN(CCOc1ccc(CC2SC(=O)NC2=O)cc1)c1ccccn1 (stereo unspecified) [Rosiglitazone maleate] | 0.964 | 0.896 | 1.89 | 1.31 | 0.95 | 1.34
CN1CCCC(n2nc(Cc3ccc(Cl)cc3)c3ccccc3c2=O)CC1 (stereo unspecified) [Azelastine HCl] | 1.09 | 0.991 | 0.881 | 2.15 | 1.14 | 0.789
C/C=C(/C)C(=O)O[C@H]1[C@H](OC(C)=O)[C@@]2(CO)C(CC1(C)C)C1=CCC3[C@@]4(C)CCC(O[C@@H]5O[C@H](C(=O)O)[C@@H](O[C@@H]6O[C@H](CO)[C@@H](O)[C@H](O)[C@H]6O)[C@H](O)[C@H]5O[C@@H]5O[C@H](CO)[C@@H](O)[C@H](O)[C@H]5O)[C@](C)(CO)C4CC[C@@]3(C)[C@]1(C)C[C@H]2O.C/C=C(\C)C(=O)O[C@H]1[C@H](OC(C)=O)[C@@]2(CO)C(CC1(C)C)C1=CCC3[C@@]4(C)CCC(O[C@@H]5O[C@H](C(=O)O)[C@@H](O[C@@H]6O[C@H](CO)[C@@H](O)[C@H](O)[C@H]6O)[C@H](O)[C@H]5O[C@@H]5O[C@H](CO)[C@@H](O)[C@H](O)[C@H]5O)[C@](C)(CO)C4CC[C@@]3(C)[C@]1(C)C[C@H]2O (stereo partly specified) [Escin] | 1.14 | 0.784 | 0.972 | 1.18 | 0.678 | 1.24
C=CCCCCCCCCC(=O)[O-].C=CCCCCCCCCC(=O)[O-].[Zn+2] [Zinc Undecylenate] | 1.22 | 2.06 | 1.09 | 1.1 | 0.358 | 1.9
CCN(C(=O)c1c(O)c2c(Cl)cccc2n(C)c1=O)c1ccccc1 [Laquinimod] | 0.923 | 0.95 | 0.863 | 0.902 | 0.638 | 1.25
CN[C@H]1C(=O)N[C@@H]2Cc3ccc(cc3)Oc3cc4cc(c3O[C@@H]3O[C@H](C(=O)O)[C@@H](O)[C@H](O)[C@H]3NC(=O)CCCCCCCCC(C)C)Oc3ccc(cc3Cl)[C@@H](O)[C@@H]3NC(=O)[C@H](NC(=O)[C@@H]4NC(=O)[C@@H](NC2=O)c2cc(cc(O)c2Cl)Oc2cc1ccc2O)c1ccc(O)c(c1)-c1c(O[C@H]2O[C@H](CO)[C@@H](O)[C@H](O)[C@@H]2O)cc(O)cc1[C@@H](C(=O)NCCCN(C)C)NC3=O [Dalbavancin] | 0.58 | 0.819 | 1.15 | 0.48 | 0.566 | 0.603
CCCCNc1ccc(C(=O)OCCOCCOCCOCCOCCOCCOCCOCCOCCOC)cc1 [Benzonatate] | 1.17 | 1.09 | 0.781 | 1.36 | 0.687 | 1.37
Clc1ccccc1C(c1ccccc1)(c1ccccc1)n1ccnc1 [Clotrimazole] | 2.01 | 1.31 | 1.38 | 1.42 | 1.76 | 1.64
c1cnc2cc3c(cc2n1)[C@@H]1CNC[C@H]3C1 [Varenicline Tartrate] | 0.702 | 0.985 | 0.786 | 0.802 | 0.459 | 1.05
N[C@@H](C(=O)N[C@@H]1C(=O)N2C(C(=O)O)=C(Cl)CS[C@H]12)c1ccccc1 [Cefaclor] | 1.19 | 0.817 | 0.688 | 0.8 | 0.709 | 1.53
OC(CCN1CCCCC1)(c1ccccc1)C1CC2C=CC1C2 (stereo unspecified) [Biperiden HCl] | 0.618 | 0.662 | 0.98 | 1.08 | 1.01 | 0.843
COc1c(O[C@@H]2O[C@H](CO)[C@@H](O)[C@H](O)[C@H]2O)cc2c(c1OC)-c1ccc(SC)c(=O)cc1[C@@H](NC(C)=O)CC2 [Thiocolchicoside] | 0.819 | 0.537 | 0.944 | 1.41 | 0.502 | 1.21
c1ccc2c(CC3=NCCN3)cccc2c1 [Naphazoline HCl] | 1.23 | 0.672 | 1.11 | 0.693 | 0.599 | 0.531
N.N.O=C([O-])C[O-].[Pt+2] [Nedaplatin] | 3.19 | 2.86 | 4.02 | 3.24 | 2.92 | 2.99
COc1cc2c(Oc3ccc4[nH]c(C)cc4c3F)ccnc2cc1OCC1(N)CC1 [Anlotinib (AL3818) dihydrochloride] | 3.26 | 3.7 | 2.73 | 3.46 | 3.11 | 3.17
NC(=O)Cc1cccc(C(=O)c2ccccc2)c1N [Nepafenac] | 1.03 | 1.31 | 2.96 | 1.25 | 1.14 | 0.874
C[C@H](NC(=O)Cc1cc(F)cc(F)c1)C(=O)N[C@@H]1C(=O)N(C)c2ccccc2-c2ccccc21 | 0.725 | 1.36 | 1.17 | 1.09 | 0.895 | 0.686
OCc1cc(C(O)CNCCCCCCOCCCCc2ccccc2)ccc1O (stereo unspecified) [Salmeterol] | 1.56 | 1.95 | 1.51 | 1.75 | 2.13 | 1.77
OC[C@H]1O[C@@H](Oc2cc(O)cc(/C=C/c3ccc(O)cc3)c2)[C@H](O)[C@@H](O)[C@@H]1O [Polydatin] | 1.21 | 2.03 | 1.22 | 0.978 | 0.886 | 1.3
